Molecules are shown by their SMILES. Records with an inconclusive call do not appear. A structure can be active in one record and inactive in another. Active and inactive are the calls of the source. Calls come from the whole dose curve; as a rule, active = well fitted activation curve with a large enough effect in the repeat runs; inconclusive = weak or mixed curves; inactive = flat fitted curve, though single readings scatter.
% is set by controls: 0 for no effect and ±100 for the full control effect; potency is the fitted concentration of half-maximal effect.

In this assay the target is Nuclear receptor subfamily 1 group I member 2 (Homo sapiens) (UniProt O75469). Briefly: Human pregnane X receptor (PXR) activation by small molecules, qHTS assay (AID 1346985). Note: nearly all actives have a fitted effect of over 40% in size. As to conditions: DPX-2 HepG2 CYP3A4-luciferase, 24 h; series mostly up to 38.3 µM; activation: at the top concentration. The procedure, abridged: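 DPX-2 cells (HepG2 co-transfected with a PXR response element and a CYP3A4-promoter luciferase construct) were seeded at 2,000 per well, rested 5 hr at 37C, then exposed to DMSO-dissolved compounds for 24 hr. Activation was read as luciferase luminescence.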
As to `COC(=O)[C@H]1[C@H]2C[C@@H]3c4[nH]c5cc(OC)ccc5c4CCN3C[C@H]2C[C@@H](OC(=O)/C=C/c2cc(OC)c(OC)c(OC)c2)[C@@H]1OC`, the “activation” value was 22% [at 17.1 µM] (inactive).
For the compound `COc1cc([C@@H]2c3cc4c(cc3C(O[C@@H]3O[C@@H]5COC(c6cccs6)O[C@H]5[C@H](O)[C@H]3O)C3COC(=O)[C@@H]32)OCO4)cc(OC)c1O` (some centres undefined), the Potency is 10 µM (active).
Same read-out and setting: then `CC(C)CN(C[C@@H](OP(=O)(O)O)[C@H](Cc1ccccc1)NC(=O)O[C@H]1CCOC1)S(=O)(=O)c1ccc(N)cc1`, with 10 µM (active); and `Cc1cc(O)c2c(c1)O[C@@]1(C)CC[C@H]3C(C)(C)CCCC34CO[C@@H]2[C@H]41` (some centres undefined), with 2.82 µM (active).
For `NC(=O)Oc1ccc(Cc2ccccc2)cc1`, the “activation” value is 10.8% (inactive).
`CC(C)(CO)[C@@H](O)C(=O)NCCC(=O)NCCSSCCNC(=O)CCNC(=O)[C@H](O)C(C)(C)CO`: the “activation” value was -7.15% (inactive).
Same read-out and setting: then `COCC(=O)Nc1cc(Sc2ccccc2)ccc1N=C(NC(=O)OC)NC(=O)OC`, with 95.6% (inactive).
As for `CN1C(=O)CN2CCc3ccccc3C2c2cc(Cl)ccc21` (centres undefined), the Potency was 22.4 µM (active).
As for `CCSc1ccc2c(c1)N(CCCN1CCN(C)CC1)c1ccccc1S2`, the “activation” value was 11.3% [at 17.1 µM] (inactive).
For `S=C1SCN(Cc2ccccc2)CN1Cc1ccccc1`, the Potency was 14.1 µM (active).
The same measure, in the same setting: then `CN(C)C=Nc1c(I)cc(I)c(CCC(=O)O)c1I`, with 14.1 µM (active).
As for `CC(=O)[C@]1(O)Cc2c(O)c3c(c(O)c2[C@@H](O[C@H]2C[C@H](N)[C@H](O)[C@H](C)O2)C1)C(=O)c1c(O)cccc1C3=O`, the Potency is 14.1 µM (active) and inactive.
In the case of `CC(C)c1nc(N(C)S(C)(=O)=O)nc(-c2ccc(F)cc2)c1/C=C/C(O)CC(O)CC(=O)O` (centres undefined), the “activation” value is 29.6% (inactive).
Take `CO[C@H]1C=CO[C@@]2(C)Oc3c(C)c(O)c4c(O)c(c5c(nc6cc(C)ccn65)c4c3C2=O)NC(=O)/C(C)=C\C=C[C@H](C)[C@H](O)[C@@H](C)[C@@H](O)[C@@H](C)[C@H](OC(C)=O)[C@@H]1C`: the Potency was 10 µM (active).
As for `CN[C@@H]1[C@@H](O)[C@@H](O[C@@H]2[C@@H](O)[C@H](O[C@H]3O[C@H](CN)[C@@H](O)[C@H](O)[C@H]3O)[C@@H](N)C[C@H]2NC(=O)C(O)CN)OC[C@]1(C)O` (some centres undefined), the “activation” value was 0.705% (inactive).
For the compound `CCOC(=O)C1=C[C@@H](OC(CC)CC)[C@H](NC(C)=O)[C@@H](N)C1`, the “activation” value is 2.41% (inactive).
On the same count and under the same terms, in the case of `CCc1ccc(S(=O)(=O)O)cc1` it was 21.2% (inactive).
Take `COC(=O)[C@H]1[C@H]2C[C@@H]3c4[nH]c5ccccc5c4CCN3C[C@H]2C[C@@H](OC(=O)c2cc(OC)c(OC)c(OC)c2)[C@@H]1OC`: the “activation” value was -9.84% (inactive).
Same read-out and setting: in the case of `CCC(=O)OCC(=O)[C@@]1(OC(=O)CC)[C@H](C)C[C@H]2[C@H]3[C@H]([C@@H](O)C[C@@]21C)[C@@]1(C)C=CC(=O)C=C1C[C@H]3Cl` it was 18.2% [at 17.1 µM] (inactive).

For the origin of these results see PubChem BioAssay (Tox21).
